Sfp PPTase inh: inhibitors of Bacillus subtilis Sfp phosphopantetheinyl transferase; Q9F4F7; Biochemical Sfp PPTase activity, qHTS; Potency, µM, for the others: largest response in the series, negative = inhibition, hits mostly inhibitors; 310,000 tested, 3.5% active;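 also: the enzyme is Sfp with the accession as filed and its product quenches rhodamine fluorescence; 0% = enzyme reaction without inhibitor and -100% = no enzyme wells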
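Compounds were incubated with enzyme (final 15 nM) for 15 min at room temperature before substrate addition started the reaction. Fluorescence at 525 nm excitation, 598 nm emission was recorded immediately and after 30 minutes.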
JMJD2A Tudor inh: JMJD2A Tudor domain (human) inhibition. O75164. AlphaScreen JMJD2A-Tudor / H3K4me3 peptide binding. Potency, µM (titrated, usually from 114 µM), without a hit: top-dose activity change, negative = inhibition, hits mostly inhibitors. 390,000 tested, 4.4% active. AID 504339; also: % is scaled to controls: 0 for no effect and ±100 for the full control effect; nearly all actives have a fitted effect of over 50% in size
G9a inh: blocks human histone lysine methyltransferase G9a; Q96KQ7; G9a H3K9 monomethylation, AlphaScreen, 2 h; Potency, µM (top dose mostly 102 µM), inactives show at the highest dose activity, negative = inhibition, actives largely listed as inhibitors; 350,000 tested, 8.8% active; AID 504332; also: % is scaled to controls: 0 for no effect and ±100 for the full control effect; nearly all actives have a fitted effect of over 75% in size
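Enzyme 20 nM + cpd, 15 min RT; add b-H3K9 pep 500 nM / SAM 20 uM; 2 h RT; anti-H3K9me1 Ab 0.5 ug/mL + SA donor / anti-rabbit acceptor beads 20 ug/mL each, 10 min; AlphaScreen read.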
BAZ2B inh: BAZ2B (human) inhibition; AID 504333; Potency, µM (highest dose often 114 µM), inactives show top-dose activity change, negative = inhibition, usual class: inhibitors; 360,000 tested, 4.4% active; AlphaScreen BAZ2B-H3K14Ac peptide displacement; Q9UIF8; also: % is scaled to controls: 0 for no effect and ±100 for the full control effect; nearly all actives have a fitted effect of over 60% in size
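Protein-peptide AlphaScreen: BAZ2B 50 nM, b-H3K14Ac 50 nM, 1x PBS pH 7.4 + 0.01% Tween-20. Preincubation 30 min RT; cpd 30 min RT (top 110 uM); beads 20 min RT, light-protected.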
HP1b chromo inh: HP1-beta chromodomain-methylated histone interaction inhibition; P83916; AlphaScreen HP1-beta / biotin-H3K9me3 peptide binding; Potency, µM (titrated, usually from 114 µM), inactives show at the highest dose activity change, negative = inhibition, usual class: inhibitors; 390,000 tested, 0.56% active; also: nearly all actives have a fitted effect of over 70% in size
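Compound inhibition of the preformed complex between 50 nM HP1-beta and 50 nM biotinylated H3K9me3 peptide was read by AlphaScreen. Buffer was PBS pH 7.4 with 0.01% Tween-20. Incubations ran 30 min at room temperature, with 10 ug/mL donor/acceptor beads.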
* = called active by the depositor; ? = inconclusive; / = not tested or not shown; [ ] = another dose, or the depositor's remark. Compounds with a hit are over-represented: about 12% of the library has one in this group of screens. Calls follow the shape of the dose curve; as a rule, active = well fitted curve in the direction sought with a large enough effect; inconclusive = small, poorly fitted or top-dose-only effect, or another doubt; inactive = no such curve, though single readings can be large; an effect the other way counts as inactive or inconclusive. Potency is read from the fitted curve at half-maximal effect.

SMILES | Sfp PPTase inh | JMJD2A Tudor inh | G9a inh | BAZ2B inh | HP1b chromo inh
O=C(COC(=O)/C=C/c1cc(Br)ccc1F)Nc1ccc2[nH]c(=O)[nH]c2c1 | / | -6.2% | ? | 0.1% | 19.6%
CCn1c(C)nc2cc(C(=O)NNC(=S)Nc3ccc(Cl)cc3)ccc21 | -27.4% | -20.7% | ? | 1.7% | 21.1%
Cc1nc(C(=O)O)sc1C1(C)CC(c2cccc([N+](=O)[O-])c2)=NO1 (configuration not stated) | / | -31.7% | / | / | 19.1%
CC1CCc2c(sc(NC(=O)CCC(=O)O)c2C(=O)NC2CC2)C1 (configuration not stated) | 8.91µM* | ? | 8.91µM* | -35.7% | ?
Cc1onc(-c2cccc(Cl)c2Cl)c1C(=O)O/N=C(\N)c1ccc([N+](=O)[O-])o1 | -3.8% | ? | 35.5µM* | ? | -10.2%
CC1=NN(C(=S)Nc2ccccc2)C(C)(C)C1 | ? | -3.1% | 31.6µM* | 10.8% | 22.5%
Cc1nn(CC(=O)OCC(=O)c2ccccc2)c(C)c1[N+](=O)[O-] | / | 2.1% | / | / | 20.3%
Cc1ccsc1/C=N\NC(=O)c1cc(C(C)(C)C)[nH]n1 | -17.5% | -3.8% | / | -4.9% | 40.5%
COc1ccc(CCNC(=O)COC(=O)c2ccccc2NCCO)cc1OC | / | ? | 50.1µM* | -6.8% | -2.5%
COc1ccc(C(=O)NC(=S)NNC(=O)CNC(=O)C2CCCCC2)cc1 | -22.5% | ? | 8.91µM* | / | 0.2%
COc1cccc(-c2nc(S(=O)(=O)c3ccccc3)c(N3CCC(C)CC3)o2)c1 | / | ? | 17.8µM* | ? | 9.3%
O=C(/C=C/C=C/c1ccccc1)c1ccco1 | ? | -22.5% | 50.1µM* | ? | -17.6%
Cn1c(=O)[nH]c(=O)c2c1nc(N1CCCCC1)n2C/C=N/Nc1ccc(C(=O)O)cc1 | -6.7% | -3.7%[11.4 µM] | 70.8µM* | -18.0% | 36.2%
CC1CCCCC1NC(=O)C1CCC(CNS(=O)(=O)c2ccccc2)CC1 (configuration not stated) | 10.5% | -10.5% | -1.7% | 4.5% | 11.7%
Cc1ccc(C(=O)N/C(=C\c2ccco2)C(=O)N2CCOCC2)cc1C | -15.9% | -8.9% | / | -5.3% | 42.2%
COc1ccc(-c2cccc(NC(=O)c3ccco3)c2)nn1 | / | -21.4% | 50.1µM* | -17.5% | 8.4%
COc1ccc(-c2cc(C)no2)cc1S(=O)(=O)Nc1cccc(C(F)(F)F)c1 | / | -1.6% | -19.3%[59 µM] | -0.2% | 25.3%
CC(=O)OCc1cnc(C)c2oc(=O)c(C(=O)Nc3cccc(F)c3)cc12 | / | -17.2% | 24.3%[59 µM] | -10.9% | 20.8%
Cc1cccn2c(=O)c(C=O)c(Nc3ccccc3)nc12 | 7.0% | -14.4% | 44.7µM* | -17.2% | 22.9%
CCN(CCCNC(=O)CCc1nc(-c2ccc(C)cc2)no1)c1cccc(C)c1 | 12.6% | -26.0%[11.4 µM] | 44.7µM* | ? | ?
Cn1c(SCc2ccccc2Cl)nc(=O)c2c1NC(=O)CC2c1cc(F)ccc1F (configuration not stated) | / | -10.3% | 7.9%[59 µM] | 1.0% | 47.6%
CCOC(=O)c1c(-c2cccs2)csc1NC(=O)c1ccncc1 | 12.3% | -4.5% | 19.5%[2.33 µM] | 13.4% | 35.0%
COc1ccc(-n2cccc2C=O)cc1 | 11.7% | -14.7% | -11.4%[59 µM] | -6.2% | 19.6%
CCCCn1c(CCC)nc([N+](=O)[O-])c1Sc1ccc(Cl)cn1 | -5.5% | -22.0% | 14.1µM* | -19.7% | 3.8%
COc1ccc(CCNC(=O)NCc2noc3ccc(C)cc23)c(OC)c1 | / | -7.7% | -4.5%[59 µM] | -19.6% | 22.3%
SMILES | Sfp PPTase inh | JMJD2A Tudor inh | G9a inh | BAZ2B inh | HP1b chromo inh
O=C(Nn1c(-c2ccncc2)nc2ccccc2c1=O)c1ccccc1Br | 14.5% | -13.2% | 50.1µM* | -4.0% | 9.9%
COc1cccc([C@@H]2Oc3ccc(OC)cc3C[C@H]2O)c1 | 17.5% | / | / | / | /
CCn1cc(/C=C/C(=O)Nc2ccn(Cc3c(F)c(F)cc(F)c3F)n2)cn1 | 28.2µM* | -24.9% | 44.7µM* | -6.1% | 7.7%
Cc1ccc(NS(=O)(=O)c2cc3c(cc2C)OCC(=O)N3)cc1C | / | -26.2% | / | / | /
Cc1cc(C)c(C(=O)/C=C/c2cccs2)c(=O)[nH]1 | 21.4% | -10.6% | -2.5% | -15.9% | 28.3%
O=C(O)c1cccc(N/N=C/c2cccs2)c1 | 0.3% | -11.0%[57.1 µM] | -3.6%[59 µM] | -34.7% | 18.1%
COc1cccc(C(CNc2ccc(S(=O)(=O)N3CCN(C)CC3)cc2[N+](=O)[O-])N(C)C)c1 (configuration not stated) | / | ? | 50.1µM* | ? | -21.7%
COc1cccc(NC(=O)CN(C)C(=O)CC2CCCC2)c1 | / | -4.8% | / | / | 28.0%
CCN(CC(=O)Nc1ccccc1OC)C(=O)c1ccc2[nH]c3c(c2c1)CC(C)CC3 (configuration not stated) | / | ? | -11.9%[12.7 µM] | ? | -23.9%
